From PubChem BioAssay
OTUD3 inh: human OTUD3 deubiquitinase inhibition. purified OTUD3, Ub-rhodamine fluorescence, 2 h. 47,000 tested, 0.7% active. inhibition, % at 25 µM. Q5T2D3. AID 1645858
USP28 block: inhibitors of human USP28 deubiquitinase. Q96RU2. purified USP28, Ub-rhodamine cleavage fluorescence, 30 min. 47,000 tested, 3% active. inhibition, % at 25 µM
USP17 block: blocks human USP17 ubiquitin-rhodamine cleavage. 47,000 tested, 6.5% active. AID 1645855. inhibition, % at 50 µM. purified USP17, Ub-rhodamine cleavage fluorescence, 3 h
USP30 block: human USP30 deubiquitinase inhibition; purified USP30, Ub-rhodamine cleavage fluorescence; inhibition, % at 25 µM; 47,000 tested, 5.3% active
Each line names hits and unclear results; the compound was inactive in the other large screens. The list is not random: actives were taken first. Their share in the collection is about 11%. No stated cut-off is given here; in the data, active means inhibition above about 30%; inactive means the rest.

CN(CCc1noc(-c2ccc(C(=O)NCc3cccnc3)cc2)n1)C(=O)c1ccccc1	none
COc1ccc(NC(=O)Cn2cc(C(=O)c3ccccc3)c(=O)c3cc(Cl)ccc32)cc1OC	none
O=C1CN(C(=O)CC2CCCCC2)C(c2ccccc2)c2cc(Br)ccc2N1 (stereo not drawn)	USP30 block 41
COc1cc(NC(=O)COC(=O)C2(c3ccccc3F)CCCC2)cc(OC)c1	USP30 block 41
CCCCCn1c(=O)c2sccc2n2c(CCC(=O)NC3CCCCCC3)nnc12	USP17 block 35.5
Cc1noc(C)c1S(=O)(=O)N1CCc2nc(-c3ccc(Cl)cc3)ncc2C1	none
Cc1c(OCc2ccc(Cl)cc2Cl)ccc2c1OC(C)(C)CC2=O	none
CCOC(=O)COc1nc(-c2cccs2)cc(C(F)(F)F)c1C#N	none
COc1ccc(C2Nc3ccccc3C(=O)N2c2ccc3c(c2)OCO3)cc1O (stereo not drawn)	USP17 block 45
Cc1ccc(NC(=O)Cn2c(-n3nc(C)cc3C)nc3c(c2=O)CCCC3)c(C)c1	USP17 block 58.8, USP30 block 30.7
COc1ccccc1CNC(=O)c1nnn(-c2ccc(Cl)cc2)n1	USP30 block 35
CC(C)CCn1c(=O)c2ccccc2n2c(CCC(=O)NCCN3CCCC3)nnc12	none
COc1ccc(CC(=O)N2CC(=O)Nc3ccc(Br)cc3C2c2ccccc2)cc1 (stereo not drawn)	USP30 block 38
O=C1CC[C@H](O)c2cccc(O)c21	none
O=C(COc1ccc(Cl)cc1)Nc1noc(-c2cccs2)n1	USP28 block 31.2, USP17 block 47.5, USP30 block 44.4
COc1ccccc1N1CCN(C(=O)/C=C/c2ccc(OCc3ccc(Cl)cc3Cl)cc2)CC1	USP30 block 30.8
O=C(Nc1ccc(F)cc1)c1ccc(-c2ccc(N3CCCC3)nn2)cc1	none
Cc1cccc(NC(=O)CNC(=O)c2ccc(-c3noc(C4CCCC4)n3)cc2)c1C	USP17 block 32, USP30 block 35
Cc1ccc(S(=O)(=O)Nc2ccccc2C(=O)Nc2nc3ccc(Br)cc3s2)cc1	OTUD3 inh 84, USP28 block 77, USP17 block 97, USP30 block 75
Cn1c(=O)c2cc(S(=O)(=O)Nc3cccc4c3CCCC4)ccc2n(C)c1=O	none
Cc1c(C(=O)Nc2ccc(Cl)cc2)nnn1-c1ccc(F)cc1	none
O=C1NC(=CN2CCN(C(=O)c3cccs3)CC2)Nc2ccccc21	none
Cc1ccnc(NS(=O)(=O)c2ccc(-c3cc(C)no3)cc2)c1	none (no result: USP28 block, USP30 block)
CCc1cc(C(c2cccc(F)c2)N2CCN(C)CC2)c(NC(=O)c2ccccc2)s1 (stereo not drawn)	none (no result: USP17 block)
COCC1CN(c2ccncn2)Cc2cn(CC3CCOCC3)nc21 (stereo not drawn)	none
CCOc1ccccc1C(=O)[C@@H]1[C@@H]2CCCN2[C@]2(C(=O)Nc3c2ccc(C)c3C)[C@@]12C(=O)Nc1ccccc12	none
Cc1ccc(-c2ncc(C(=O)NC(C)c3ccccn3)c(-c3ccncc3)n2)cc1 (stereo not drawn)	none
Cc1cc(-c2cnc(C)nc2C2CCCN(C(=O)N3CCCC3)C2)on1 (stereo not drawn)	none
O=C(NCc1ccccc1)c1nc2n(n1)-c1ccccc1S(=O)(=O)N2	USP30 block 33.7
CC(C)n1cnc(-c2cc(C(=O)NCCc3ccccn3)c3ccccn23)c1	none
Cc1ccc(-n2ccnc(NC(=O)c3ccccn3)c2=O)cc1C	none (no result: USP17 block)
COc1ccc(OCCn2c(C3CC(=O)N(c4cccc(C)c4)C3)nc3ccccc32)cc1 (stereo not drawn)	USP17 block 76, USP30 block 34
O=S(c1ccc2ccccc2c1)c1cnns1 (stereo not drawn)	OTUD3 inh 34
O=C(COc1ccc(F)cc1)Nc1noc(-c2ccccc2)n1	USP28 block 44, USP17 block 63, USP30 block 74
O=C(CSc1n[nH]c2nc3ccccc3n12)Nc1ccc2c(c1)OCCO2	USP28 block 31
O=C(CSc1nc2scc(-c3ccco3)c2c(=O)n1-c1ccccc1)Nc1nsc(-c2ccccc2)n1	USP28 block 37
Cc1nc(-c2cccc(NC(=O)c3ccccc3)c2)cs1	none
Cc1noc(-c2cc(=O)n(CC(=O)Nc3ccccc3Cl)c3ccccc23)n1	none
COc1ccnc2c1c(=O)n(CC(=O)NCc1ccccc1Cl)c(=O)n2C	USP30 block 42
COc1ccc(CNc2nc3ccc(C)cc3cc2-c2noc(C)n2)c(OC)c1	none
O=C(NCc1ccco1)c1cc(OCc2ccccc2)nc2ccccc12	none
O=C(CSc1nnc(/C=C/c2ccccc2)o1)c1ccc(F)cc1	none
Cc1cccc(NC(=O)NCCN2CCc3ccccc3C2)c1	none
Cc1ccc(NC(=O)c2cnc(N3CCOCC3)nc2)cc1F	USP17 block 89, USP30 block 46
